From a collection of fitness landscapes (doi:10.1016/j.celrep.2020.107928)
Over roughly 81,000 sequences, “one-hybrid fitness for binding NBS DNA” has its median near -0.1; the highest 2% begin near 0.36. This excerpt belongs to a sample that is enriched for the highest values.

B1: Caulobacter ParB omega fusion; a variant is named by its letters at X, in order, B8GW30 (parent)
chain: MESVVVGEPGMSEGRRGLGRGLSALLGEVDAAPAQAPGEQLGGSREAPIEILQRNPDQPRRTFREEDLEDLSNSIREKGVLQPILVRPSPDTAGEYQIVAGERAWRAAQRAGLKTVPIMVRELDDLAVLEIGIIENVQRADLNVLEEALSYKVLMEKFERTQENIAQTIGKSXSHVANXMRLLXLPDEVQSYLVSGELTAXHARAIAAAADPVALAKQIIEGGLSVRETEALARKAPNLSAGKSKGGRPPRVKDTDTQALESDLSSVLGLDVSIDHRGSTGTLTITYATLEQLDDLCNRLTRGI

Variants of: B1
Experiment: one-hybrid fitness for binding NBS DNA (the Noc-binding site; scaled: cognate 1, non-cognate 0); higher = stronger binding
Settings: with NBS DNA site
Method in brief: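 Bacterial one-hybrid selection in E. coli USO rpoZ- hisB- pyrF- with a HIS3 reporter carrying the site 19 bp from the promoter, screening Caulobacter ParB libraries with four specificity codons randomised (NNS). Cells grew 48 hours at 37°C on M9-minus-histidine plus 0.1 mM IPTG and 5 mM 3-AT. Plasmids before and after selection were Illumina-sequenced, three replicate libraries pooled, and variants under 10 reads dropped. Fitness is the log change in variant-to-wild-type read ratio, rescaled to cognate 1, non-cognate 0.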

Variant | one-hybrid fitness for binding NBS DNA
QVNH | ≤ 0.2
QVPT | ≤ 0.2
QVHP | ≤ 0.2
QVHT | 0.373
QVRT | 0.56
QVDT | ≤ 0.2
QVNT | 0.44
QVHS | 0.296
QVYT | 0.268
VWQD | ≤ 0.2
RNQS | 0.281
FLHG | ≤ 0.2
RSTP | ≤ 0.2
RITP | ≤ 0.2
RTTR | 0.571
RITR | 0.437
RSTN | ≤ 0.2
RTTQ | ≤ 0.2
RITD | ≤ 0.2
RATR | 0.43
RSTR | 0.447
RATP | ≤ 0.2

Variant | one-hybrid fitness for binding NBS DNA
RTTF | ≤ 0.2
RATN | ≤ 0.2
PCDK | ≤ 0.2
FRRH | ≤ 0.2
RLSY | ≤ 0.2
INTS | ≤ 0.2
LHDW | ≤ 0.2
TECL | ≤ 0.2
SMQN | ≤ 0.2
TDVE | ≤ 0.2
RHTR | 0.459
RKTR | 0.602
RKTK | ≤ 0.2
RHTK | ≤ 0.2
RKTN | ≤ 0.2
RRTR | 0.75
RLTY | ≤ 0.2
RRTF | ≤ 0.2
RHTG | ≤ 0.2
RLTQ | ≤ 0.2
RRTC | 0.314
RLTR | 0.443

Variant | one-hybrid fitness for binding NBS DNA
RNPQ | ≤ 0.2
MEAC | ≤ 0.2
CITN | ≤ 0.2
YDAI | ≤ 0.2
TGAY | ≤ 0.2
NFLN | ≤ 0.2
CWAR | ≤ 0.2
PSCM | ≤ 0.2
QDAF | ≤ 0.2
APPH | ≤ 0.2
CTYS | ≤ 0.2
ATYE | ≤ 0.2
RMTP | ≤ 0.2
RMTR | 0.446
RPTR | ≤ 0.2
RCTR | 0.534
RFTR | 0.298
RMTH | ≤ 0.2
FPHC | ≤ 0.2
CSFN | ≤ 0.2
QSVR | 0.379
QPVR | 0.377

Variant | one-hybrid fitness for binding NBS DNA
QCVR | 0.48
QSVD | ≤ 0.2
QDVR | ≤ 0.2
QPVH | ≤ 0.2
QSVN | ≤ 0.2
QGVR | ≤ 0.2
QPVN | ≤ 0.2
RICA | ≤ 0.2
IIHR | ≤ 0.2
TNLI | ≤ 0.2
SPSF | ≤ 0.2
FYQC | ≤ 0.2
GTTP | ≤ 0.2
QRER | 0.637
QPER | ≤ 0.2
QCER | 0.438
QIER | 0.219
QHER | 0.288
QSER | 0.285
QTEN | ≤ 0.2
QTER | 0.458
QTEP | ≤ 0.2
